Test [1] concerns the target bovine Gamma-Aminobutyric Acid Type A Receptor BDZ, alpha 5 site (GABARa5), GABRA5 (gene 523515) (UniProt Q08E50). The test is described as follows: NVS_LGIC_bGABARa5: NovaScreen (NVS) Ligand-Gated Ion Channel Assay for bovine Gamma-Aminobutyric Acid Type A Receptor BDZ, alpha 5 site (GABARa5) (AID 2283323). In outline:
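Tested first in duplicate at a single 25 uM, with hits re-run in concentration series to a 50 uM maximum. Bovine hippocampal membranes; specific radioligand displacement measured by filter scintillation counting 1 hr post-dose.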

Test [2] has as its target rat Gamma-Aminobutyric Acid Type A Receptor BDZ, alpha 6 site (GABARa6), Gabra6 (gene 29708) (UniProt P30191). In words: NVS_LGIC_rGABARa6: NovaScreen (NVS) Ligand-Gated Ion Channel Assay for rat Gamma-Aminobutyric Acid Type A Receptor BDZ, alpha 6 site (GABARa6) (AID 2283339). In outline:
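Actives from a 25 uM duplicate screen were retested in concentration series (max 50 uM). Specific radioligand displacement from rat cerebellar membranes was counted by filter-based scintillation at 1 h; DMSO served as baseline.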

Test [3] addresses rat Gamma-Aminobutyric Acid Type A Receptor, Non-Selective (GABAR-NonSelective), Gabra1 (gene 29705) (UniProt P62813). The test is described as follows: NVS_LGIC_rGABAR_NonSelective: NovaScreen (NVS) Ligand-Gated Ion Channel Assay for rat Gamma-Aminobutyric Acid Type A Receptor, Non-Selective (GABAR-NonSelective) (AID 2283326). In outline: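 Compounds were first screened in duplicate at 25 uM, with actives run as singleton concentration series (max 50 uM). Binding of a radioligand to rat whole-brain GABA-A preparation was measured by filtration and scintillation counting after 1 h, DMSO baseline.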

Test [4] concerns the target Voltage-gated inwardly rectifying potassium channel KCNH2 (Homo sapiens) (UniProt Q12809). In words: NVS_IC_hKhERGCh: NovaScreen (NVS) Ion Channel Assay for human Potassium Channel ERG (KhERGCh) (AID 2283333). In outline: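 Membranes from CHO cells expressing human ERG; displacement of radioligand measured by filtration and scintillation after 0.75 h. Single-concentration duplicate screen at 25 uM, then concentration-response for actives; DMSO baseline.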

Test [5] deals with human Constitutive Androstane Receptor (CAR), NR1I3 (gene 9970) (UniProt Q14994). The test is described as follows: NVS_NR_hCAR_Agonist: NovaScreen (NVS) Nuclear Receptor Binding Assay for human Constitutive Androstane Receptor Agonism (CAR) (AID 2283328). In outline: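 Actives from a 25 uM duplicate screen were retested in singleton concentration series to 50 uM max. Biochemical TR-FRET assay on extracted CAR protein measured 1 h post-dose, with signal increase over DMSO control.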

In test [6] the target is Small conductance calcium-activated potassium channel protein 1 (Rattus norvegicus) (UniProt P70606). In words: NVS_IC_rKCaCh: NovaScreen (NVS) Ion Channel Assay for rat Potassium Channel, Ca2+ Act., VI (KCaCh) (AID 2283336). In outline: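 Filter-based scintillation counting of radioligand bound to rat forebrain membrane preparations, measured 1 h after compound addition. Primary screen used 25 uM in duplicate, with concentration-response follow-up; signal decrease relative to DMSO marks activity.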
Small conductance calcium-activated potassium channel protein 1 (Rattus norvegicus), sequence (P70606 whole entry, looked up): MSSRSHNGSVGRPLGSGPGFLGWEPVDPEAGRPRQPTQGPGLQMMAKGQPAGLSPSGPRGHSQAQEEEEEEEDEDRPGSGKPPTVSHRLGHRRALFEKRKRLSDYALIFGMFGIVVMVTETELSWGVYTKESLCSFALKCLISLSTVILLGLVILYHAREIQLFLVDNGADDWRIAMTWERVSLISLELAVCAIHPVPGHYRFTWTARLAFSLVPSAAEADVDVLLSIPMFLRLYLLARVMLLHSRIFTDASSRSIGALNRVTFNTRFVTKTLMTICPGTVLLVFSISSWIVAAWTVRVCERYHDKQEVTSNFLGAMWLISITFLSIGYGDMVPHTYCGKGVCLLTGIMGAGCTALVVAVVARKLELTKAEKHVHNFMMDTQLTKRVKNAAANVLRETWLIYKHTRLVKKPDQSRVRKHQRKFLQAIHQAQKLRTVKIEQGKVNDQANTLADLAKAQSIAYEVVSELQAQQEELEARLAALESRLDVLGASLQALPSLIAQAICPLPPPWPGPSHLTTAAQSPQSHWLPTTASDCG

Test [7] can be described thus: NVS_IC_rCaBTZCHL: NovaScreen (NVS) Ion Channel Assay for Calcium Channel, Type L, Benzothiazepine Site (CaBTZCHL) (AID 2283337). In outline:
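Rat cortical membrane preparation incubated 1.5 h with compound and benzothiazepine-site radioligand; loss of filter-bound counts versus DMSO marks displacement. Initial duplicate testing at 25 uM, actives followed up in concentration series.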

For test [8], the target named is bovine Gamma-Aminobutyric Acid Type A Receptor Agonist (GABAR Agonist), GABRA1 (gene 780973) (UniProt P08219). In words: NVS_LGIC_bGABAR_Agonist: NovaScreen (NVS) Ligand-Gated Ion Channel Assay for bovine Gamma-Aminobutyric Acid Type A Receptor Agonist (GABAR Agonist) (AID 2283338). In outline:
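Radioligand binding to bovine cerebellar membranes in agonist format, read by filter-based scintillation counting after 1 h. Primary screen in duplicate at 25 uM, with actives followed in concentration series. Gain of signal versus DMSO.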

Test [9] concerns the target rat Glutamate, MK-801 Agonist Site (GluNMDA_MK801), Grin1 (gene 24408) (UniProt P35439). In words: NVS_LGIC_rGluNMDA_MK801_Agonist: NovaScreen (NVS) Ligand-Gated Ion Channel Assay for rat Glutamate, MK-801 Agonist Site (GluNMDA_MK801) (AID 2283340). In outline:
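Rat forebrain membrane preparation; MK-801-site radioligand binding read by filtration and scintillation after 1.5 h. Single-point 25 uM duplicate screen, followed by singleton concentration series to 50 uM max; DMSO baseline.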

In test [10] the target is rat Glycine Receptor, Strychnine-sensitive (GlyRStrySens), Glra1 (gene 25674) (UniProt P07727). The test is described as follows: NVS_LGIC_rGlyRStrySens: NovaScreen (NVS) Ligand-Gated Ion Channel Assay for rat Glycine Receptor, Strychnine-sensitive (GlyRStrySens) (AID 2283341). In outline:
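Radioligand displacement on rat spinal cord membranes, 1 hr, filter scintillation read-out. Single-concentration duplicate screen at 25 uM; chemicals meeting threshold (e.g., 30% inhibition) rerun in concentration-response up to 50 uM. Loss of binding fitted versus DMSO.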

Test [11] concerns the target rat Oxytocin Receptor (OXT), Oxtr (gene 25342) (UniProt P70536). The test is described as follows: NVS_GPCR_rOXT: NovaScreen (NVS) G Protein-Coupled Receptor Assay for rat Oxytocin Receptor (OXT) (AID 2283330). In outline: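 Binding to rat uterine membrane receptor was followed by scintillation counting of filter-trapped radioligand after 1 h. A 25 uM duplicate single-point screen preceded concentration series with a top of 50 uM. Signal loss was analysed relative to DMSO.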

The target in test [12] is human Peripheral-type Benzodiazepine Receptor (PBR), TSPO (gene 706) (UniProt P30536). In words: NVS_MP_hPBR: NovaScreen (NVS) Membrane Protein Assay for human Peripheral-type Benzodiazepine Receptor (PBR) (AID 2283331).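 Note: hits reduce radioligand binding relative to DMSO baseline.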 In outline:
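Cell-free binding to human colonic membrane preparations measured by filter-based scintillation counting after 1 h. Compounds first run at 25 uM in duplicate, then concentration series for actives; signal loss against DMSO baseline.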

In test [13] the target is rat Peripheral-type Benzodiazepine Receptor (PBR), Tspo (gene 24230) (UniProt P16257). In words: NVS_MP_rPBR: NovaScreen (NVS) Membrane Protein Assay for rat Peripheral-type Benzodiazepine Receptor (PBR) (AID 2283335). In outline: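 Competitive displacement of specific radioligand from rat kidney membrane PBR, read by filtration and scintillation after 1 h. Compounds first tested at 25 uM in duplicate, then in concentration series; signal loss relative to DMSO.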
rat Peripheral-type Benzodiazepine Receptor (PBR), Tspo (gene 24230), sequence (P16257 whole entry, looked up): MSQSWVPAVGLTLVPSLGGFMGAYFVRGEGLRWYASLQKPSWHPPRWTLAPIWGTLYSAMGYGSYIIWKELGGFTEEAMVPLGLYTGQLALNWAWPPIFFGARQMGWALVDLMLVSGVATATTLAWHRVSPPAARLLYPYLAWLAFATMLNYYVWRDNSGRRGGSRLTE

Test [14] concerns the target rat Thyrotropin Releasing Hormone Receptor (TRH), Trhr (gene 25570) (UniProt Q01717). In words: NVS_GPCR_rTRH: NovaScreen (NVS) G Protein-Coupled Receptor Assay for rat Thyrotropin Releasing Hormone Receptor (TRH) (AID 2283329).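 Note: hit means lower bound tracer signal versus DMSO baseline.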 In outline: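 Competitive radioligand binding on rat forebrain membrane preparations, with filtration and scintillation readout after 4 h. Primary testing in duplicate at 25 uM; actives confirmed in concentration-response. DMSO defined baseline.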

For test [15], the target named is Glutamate receptor ionotropic, kainate 1 (Rattus norvegicus) (UniProt P22756). In words: NVS_IC_rKAR: NovaScreen (NVS) Ion Channel Assay for rat Kainic Acid Receptors (KAR) (AID 2283334; active = hit-call score of the fitted dose curve at least 0.9, where 1 is the maximum; inactive = score below 0.9). In outline:
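Rat forebrain membrane preparation incubated 1 h with radioligand and test chemical; bound signal read by filtration and scintillation. Single-concentration screen at 25 uM, then concentration series to 50 uM maximum.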

Test [16] has as its target human Androgen Receptor (AR), AR (gene 367) (UniProt P10275). The test is described as follows: NVS_NR_hAR: NovaScreen (NVS) Nuclear Receptor Binding Assay for human Androgen Receptor (AR) (AID 2283332). In outline: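 Radioligand competitive binding, scintillation read-out, in cell-free extract from LnCAP, measured 20 h after dosing. Screened first in duplicate at 25 uM, then concentration series for actives; activity fitted against DMSO.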

Where “and” joins values, the source holds several entries; their conditions need not be identical. Equal values may be shown once. Results filed as inconclusive are left out. Calls of active or inactive are those of the source. Rule for the calls, unless noted: active = hit-call score of the fitted dose curve at least 0.9, where 1 is the maximum; inconclusive = response in the unintended direction; inactive = score below 0.9.

By AC50 is commonly meant the concentration at which the activity in the assay is half-maximal.

human Peripheral-type Benzodiazepine Receptor (PBR), TSPO (gene 706), sequence (P30536 whole entry, looked up): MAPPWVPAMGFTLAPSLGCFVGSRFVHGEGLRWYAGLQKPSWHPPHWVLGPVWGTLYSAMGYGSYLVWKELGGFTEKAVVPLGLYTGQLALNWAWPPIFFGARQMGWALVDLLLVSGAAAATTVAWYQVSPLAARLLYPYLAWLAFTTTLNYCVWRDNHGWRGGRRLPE
human Androgen Receptor (AR), AR (gene 367), sequence (P10275 whole entry, looked up): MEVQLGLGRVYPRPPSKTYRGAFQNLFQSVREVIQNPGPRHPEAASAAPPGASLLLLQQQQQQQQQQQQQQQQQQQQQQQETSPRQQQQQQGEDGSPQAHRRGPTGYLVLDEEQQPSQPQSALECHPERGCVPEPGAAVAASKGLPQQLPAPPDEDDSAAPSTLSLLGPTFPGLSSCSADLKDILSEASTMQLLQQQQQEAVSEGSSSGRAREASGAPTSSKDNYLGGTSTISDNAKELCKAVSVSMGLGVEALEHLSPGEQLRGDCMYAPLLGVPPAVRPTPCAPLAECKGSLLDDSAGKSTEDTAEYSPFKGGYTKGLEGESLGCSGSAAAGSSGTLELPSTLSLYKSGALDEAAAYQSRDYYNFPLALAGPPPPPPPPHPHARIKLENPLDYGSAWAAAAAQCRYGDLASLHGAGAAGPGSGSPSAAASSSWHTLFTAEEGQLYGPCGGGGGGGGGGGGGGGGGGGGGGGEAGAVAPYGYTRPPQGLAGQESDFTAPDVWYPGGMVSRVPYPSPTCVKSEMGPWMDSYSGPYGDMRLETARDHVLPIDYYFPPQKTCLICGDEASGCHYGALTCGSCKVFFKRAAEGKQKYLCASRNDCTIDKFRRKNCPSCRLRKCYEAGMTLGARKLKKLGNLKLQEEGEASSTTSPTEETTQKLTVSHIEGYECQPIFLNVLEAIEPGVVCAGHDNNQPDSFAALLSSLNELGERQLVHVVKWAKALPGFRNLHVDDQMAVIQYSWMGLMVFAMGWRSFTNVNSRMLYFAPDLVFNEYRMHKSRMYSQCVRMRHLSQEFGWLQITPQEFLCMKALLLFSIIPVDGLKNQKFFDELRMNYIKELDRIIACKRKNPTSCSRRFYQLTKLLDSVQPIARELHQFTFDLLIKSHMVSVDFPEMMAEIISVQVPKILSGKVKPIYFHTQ
bovine Gamma-Aminobutyric Acid Type A Receptor Agonist (GABAR Agonist), GABRA1 (gene 780973), sequence (P08219 whole entry, looked up): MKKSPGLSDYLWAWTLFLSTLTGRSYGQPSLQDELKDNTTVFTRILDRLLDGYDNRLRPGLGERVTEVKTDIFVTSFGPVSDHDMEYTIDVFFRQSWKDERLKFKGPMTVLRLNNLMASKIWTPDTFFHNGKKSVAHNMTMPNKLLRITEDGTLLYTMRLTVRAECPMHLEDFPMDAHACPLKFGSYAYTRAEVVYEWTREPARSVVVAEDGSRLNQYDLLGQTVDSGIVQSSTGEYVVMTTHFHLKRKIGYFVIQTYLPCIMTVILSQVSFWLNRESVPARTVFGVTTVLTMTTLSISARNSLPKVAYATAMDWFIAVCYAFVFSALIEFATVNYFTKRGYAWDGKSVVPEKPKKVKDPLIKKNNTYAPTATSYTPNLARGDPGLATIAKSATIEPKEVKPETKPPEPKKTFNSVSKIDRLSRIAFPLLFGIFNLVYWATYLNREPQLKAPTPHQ
Voltage-gated inwardly rectifying potassium channel KCNH2 (Homo sapiens), sequence (Q12809 whole entry, looked up): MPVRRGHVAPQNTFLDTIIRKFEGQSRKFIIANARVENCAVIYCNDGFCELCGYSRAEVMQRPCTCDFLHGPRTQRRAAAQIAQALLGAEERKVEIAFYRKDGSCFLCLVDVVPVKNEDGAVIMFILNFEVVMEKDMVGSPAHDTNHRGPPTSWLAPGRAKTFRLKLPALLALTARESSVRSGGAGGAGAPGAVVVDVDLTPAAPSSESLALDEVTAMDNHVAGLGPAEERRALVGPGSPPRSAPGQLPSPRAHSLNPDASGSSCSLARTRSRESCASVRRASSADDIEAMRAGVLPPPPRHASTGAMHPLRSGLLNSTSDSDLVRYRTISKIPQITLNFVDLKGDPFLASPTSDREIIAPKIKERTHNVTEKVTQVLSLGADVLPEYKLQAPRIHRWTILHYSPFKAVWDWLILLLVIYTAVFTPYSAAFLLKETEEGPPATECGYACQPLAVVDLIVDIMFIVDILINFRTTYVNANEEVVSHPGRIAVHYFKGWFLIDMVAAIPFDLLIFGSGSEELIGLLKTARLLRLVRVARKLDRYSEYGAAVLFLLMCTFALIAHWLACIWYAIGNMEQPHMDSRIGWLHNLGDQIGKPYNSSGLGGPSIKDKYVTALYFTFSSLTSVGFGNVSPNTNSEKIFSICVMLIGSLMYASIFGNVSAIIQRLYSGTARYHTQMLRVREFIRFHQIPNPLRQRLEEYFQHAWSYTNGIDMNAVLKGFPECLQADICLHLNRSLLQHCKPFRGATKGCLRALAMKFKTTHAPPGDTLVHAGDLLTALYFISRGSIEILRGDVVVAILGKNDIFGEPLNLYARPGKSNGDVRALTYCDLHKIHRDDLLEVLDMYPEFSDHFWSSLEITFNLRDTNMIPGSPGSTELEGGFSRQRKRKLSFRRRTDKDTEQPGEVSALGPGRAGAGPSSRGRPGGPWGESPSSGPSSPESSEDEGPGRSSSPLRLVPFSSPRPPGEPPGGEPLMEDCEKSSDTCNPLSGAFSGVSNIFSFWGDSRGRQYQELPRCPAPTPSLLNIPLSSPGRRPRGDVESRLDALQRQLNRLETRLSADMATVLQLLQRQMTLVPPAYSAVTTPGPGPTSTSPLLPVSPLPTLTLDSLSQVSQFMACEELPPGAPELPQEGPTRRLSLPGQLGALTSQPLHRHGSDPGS
rat Gamma-Aminobutyric Acid Type A Receptor BDZ, alpha 6 site (GABARa6), Gabra6 (gene 29708), sequence (P30191 whole entry, looked up): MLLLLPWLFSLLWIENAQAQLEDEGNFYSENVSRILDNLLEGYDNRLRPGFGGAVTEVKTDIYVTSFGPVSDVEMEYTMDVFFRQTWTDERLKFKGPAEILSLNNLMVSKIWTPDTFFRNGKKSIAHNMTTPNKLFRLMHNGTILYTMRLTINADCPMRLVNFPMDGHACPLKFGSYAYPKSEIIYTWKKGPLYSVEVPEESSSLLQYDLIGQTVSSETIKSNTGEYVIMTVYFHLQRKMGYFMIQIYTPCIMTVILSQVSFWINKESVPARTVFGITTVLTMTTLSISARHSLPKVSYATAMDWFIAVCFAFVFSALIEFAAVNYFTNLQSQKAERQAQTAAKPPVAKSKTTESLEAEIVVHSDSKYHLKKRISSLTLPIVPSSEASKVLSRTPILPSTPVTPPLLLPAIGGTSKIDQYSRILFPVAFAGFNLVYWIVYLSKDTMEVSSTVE
bovine Gamma-Aminobutyric Acid Type A Receptor BDZ, alpha 5 site (GABARa5), GABRA5 (gene 523515), sequence (Q08E50 whole entry, looked up): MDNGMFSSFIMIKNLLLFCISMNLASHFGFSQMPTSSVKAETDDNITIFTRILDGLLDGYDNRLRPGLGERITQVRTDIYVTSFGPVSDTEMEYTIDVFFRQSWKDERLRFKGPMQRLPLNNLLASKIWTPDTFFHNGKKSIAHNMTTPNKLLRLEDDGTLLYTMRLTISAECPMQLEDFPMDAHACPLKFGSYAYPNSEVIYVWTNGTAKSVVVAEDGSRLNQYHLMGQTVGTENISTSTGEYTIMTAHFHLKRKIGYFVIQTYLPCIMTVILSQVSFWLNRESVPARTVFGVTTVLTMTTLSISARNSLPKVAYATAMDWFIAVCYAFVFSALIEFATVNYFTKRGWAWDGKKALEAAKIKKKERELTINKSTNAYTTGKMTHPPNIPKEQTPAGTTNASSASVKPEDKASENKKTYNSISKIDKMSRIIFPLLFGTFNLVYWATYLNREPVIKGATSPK
rat Thyrotropin Releasing Hormone Receptor (TRH), Trhr (gene 25570), sequence (Q01717 whole entry, looked up): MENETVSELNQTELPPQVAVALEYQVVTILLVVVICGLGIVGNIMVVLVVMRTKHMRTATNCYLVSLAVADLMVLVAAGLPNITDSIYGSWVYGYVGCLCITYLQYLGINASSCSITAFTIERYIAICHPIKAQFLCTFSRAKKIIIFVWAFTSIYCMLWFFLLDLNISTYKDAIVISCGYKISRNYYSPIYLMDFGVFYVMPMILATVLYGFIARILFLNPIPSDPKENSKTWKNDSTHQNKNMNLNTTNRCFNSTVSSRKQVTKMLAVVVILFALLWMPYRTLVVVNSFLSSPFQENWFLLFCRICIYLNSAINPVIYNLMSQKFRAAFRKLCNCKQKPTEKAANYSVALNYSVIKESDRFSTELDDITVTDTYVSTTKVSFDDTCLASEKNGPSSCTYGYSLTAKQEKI

Turning to `CCC(C)(CC)c1cc(NC(=O)c2c(OC)cccc2OC)on1`, in test [1], the molecule was called inactive. With `Cc1cc2c3c(c1)C(c1ccccc1)=N[C@@H](NC(=O)c1ccncc1)C(=O)N3CC2`, in test [1], the half-maximal activity concentration (AC50) is 1.43 µM (active). The outcome in [2] was inactive. Take `CCCCCCOC(=O)c1ccccc1C(=O)OCCCCCC`: the outcome in test [3] and in [4] was inactive. Take `O=C(O)C(F)(F)C(F)(F)C(F)(F)C(F)(F)C(F)(F)F`: the molecule was classed as inactive in test [5]. For `CC(C)(c1ccccc1)c1ccc(O)cc1`, the outcome in test [6] was inactive. Same read-out and setting: in the case of `COc1ccc(O)c(C(C)(C)C)c1` it was “inactive”. For `CCCCCCCCCC[N+](C)(C)CCCCCCCCCC`, the AC50 in test [7] is 4.34 µM (active). The call in test [8] was inactive. Take `CC1=C2C[C@H]3[C@@H](CC=C4C[C@@H](O)CC[C@@]43C)[C@@H]2CC[C@]12O[C@@H]1C[C@H](C)CN[C@H]1[C@H]2C`: the outcome in test [7] was inactive.

Turning to `Oc1ccc(C(c2ccc(O)cc2)(C(F)(F)F)C(F)(F)F)cc1`, the half-maximal activity concentration (AC50) in test [9] is 19.8 µM (active). In test [10], the call was inactive. Regarding `O=C(NC(=O)c1cc(F)c(F)cc1Cl)Nc1cc(F)ccc1N1CCC(C(=O)O)CC1`, the molecule was called inactive in test [11], in [6] and in test [10]. Turning to `CO/C=C(/C(=O)OC)c1ccccc1COc1cccc(C(F)(F)F)n1`, the AC50 in [12] was 4.21 µM (active); in test [13], 0.189 µM (active). On to `Sc1ccccc1`, for which the call in test [14] was inactive. `O=S(=O)(O)C(F)(F)C(F)(F)C(F)(F)C(F)(F)C(F)(F)C(F)(F)F`: the outcome in test [2] was inactive.

Consider `CCC(C)c1cc([N+](=O)[O-])cc([N+](=O)[O-])c1O` (stereo unspecified), for which the call in test [8] was inactive. `CC(C)(O)C(=O)Nc1ccc([N+](=O)[O-])c(C(F)(F)F)c1`: in test [13], the outcome was inactive. Turning to `COS(=O)(=O)OC`, the molecule was classed as inactive in test [15]. For the molecule `c1ccc(-c2ccccc2)cc1`, the result in test [6] was inactive. Consider `OCC(O)CO`, for which the molecule was called inactive in [14] and in test [13]. Turning to `O=C(O)C(F)(F)C(F)(F)C(F)(F)C(F)(F)C(F)(F)C(F)(F)C(F)(F)C(F)(F)C(F)(F)F`, in [8], the outcome was inactive. Still for that read-out and setting: under `CC#Cc1cc(C)nc(Nc2ccccc2)n1` stands “inactive”. In the case of `Cc1ccccc1CO[C@@H]1C[C@@]2(C(C)C)CC[C@]1(C)O2`, in test [12], the AC50 is 8.27 µM (active). Besides, the molecule was called inactive in test [13]. Turning to `c1cc2ccc3cccc4ccc(c1)c2c34`, the call in test [8] was inactive. `Oc1ccc(Cl)cc1Cl`: the call in test [4] was inactive. Consider `O=NN(c1ccccc1)c1ccccc1`, for which, in test [9], the outcome was inactive. Consider `CCOC(=O)C(O)(c1ccc(Cl)cc1)c1ccc(Cl)cc1`, for which the concentration at half-maximal activity (AC50) in test [16] was 6.91 µM (active); in test [13], 10 µM (active). As to `Cc1cc(O)ccc1Cl`, the AC50 in test [12] is 2.64 µM (active). In the case of `CCC(=O)O[C@H]1CC[C@H]2[C@@H]3CCC4=CC(=O)CC[C@]4(C)[C@H]3CC[C@]12C`, in test [16], the AC50 is 26.8 nM (active) and 48 nM (active). Consider `Cc1cc(-c2ccc(N)c(C)c2)ccc1N`, for which the AC50 in test [13] is 13.7 µM (active).

As for `NS(=O)(=O)C(F)(F)C(F)(F)C(F)(F)C(F)(F)C(F)(F)C(F)(F)C(F)(F)C(F)(F)F`, the call in test [8] was inactive.

`Cc1ccc(O)c(C)c1`: the result in test [12] and in test [13] was inactive.
